The source made the active and inactive calls. The calls were made as follows: active = hit-call score of the fitted dose curve at least 0.9, where 1 is the maximum; inactive = score below 0.9.
Assay: BSK_SAg_SRB: Viability Assessment in the BioMAP Diversity Plus: SAg Assay (AID 2283096);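 also: cells read one day after compound addition; hits may be either gain or loss of signal compared with DMSO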
Details: primary human HUVEC with PBMC
Procedure, shortened: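 Compounds were added to a human vascular co-culture of umbilical vein endothelium and PBMC. After 24 h, parallel cultures were fixed with 10% TCA, stained with 0.1% sulforhodamine B and read at 560 nm. Gain or loss of signal was fitted relative to DMSO.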

Row | SMILES | AC50 | outcome
1 | CCOC(=O)/C=C(C)/C=C/C[C@@H](C)CCCC(C)C | 33.1 µM (active) | –
2 | CCN1CCC2(CC1)COc1cc3c(cc12)N(C(=O)c1ccc(-c2ccc(-c4nnc(C)o4)cc2C)cc1)CC3 | 12.7 µM (active) | –
3 | ClC1=C(Cl)[C@]2(Cl)[C@H]3[C@H]([C@H]4C=C[C@H]3C4)[C@@]1(Cl)C2(Cl)Cl | 5.42 µM (active) | –
4 | CCNc1nc(NC(C)(C)C)nc(SC)n1 | – | inactive
5 | C(=NC1CCCCC1)=NC1CCCCC1 | 30 µM (active) | –
6 | CC(=O)OC(c1ccccc1)C(Cl)(Cl)Cl (stereo not given) | – | inactive
7 | CCOP(=S)(OCC)SCCS(=O)(=O)CC | – | inactive
8 | COC(=O)c1sccc1S(=O)(=O)NC(=O)Nc1nc(C)nc(OC)n1 | – | inactive
9 | CCSC(C)CC1CC(=O)C(C(CC)=NOC/C=C/Cl)=C(O)C1 (stereo not given) | – | inactive
10 | COC(=O)Cc1ccccc1 | – | inactive

From PubChem BioAssay (EPA / NIEHS)
